These results are taken from PubChem BioAssay (EPA / NIEHS).

The nature of test [1]: ATG_E_Box_CIS: Attagene CIS-FACTORIAL HepG2 Assay for human Enhancer Box (E-box) (AID 2282936). The note with it: HepG2 E-box cis-reporter transcription, actives raise or lower the signal. Put shortly:
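Fluorescent reporter fragments separated by capillary electrophoresis gave the signal; mRNA came from HepG2 cells transfected with cis-element reporters and treated 24 h. Curves fitted bidirectionally relative to DMSO controls.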

Test [2] can be described thus: ATG_M_61_CIS: Attagene CIS-FACTORIAL HepG2 Assay for M61 Transcription Factor (Internal Marker) (AID 2282937). As to conditions: HepG2 Attagene CIS-FACTORIAL M61 internal marker reporter; actives raise or lower the signal. Put shortly:
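Readout is reporter mRNA by RT-PCR, fluorescent primer extension and capillary electrophoresis, with gain or loss fitted relative to DMSO. Transfected HepG2 cells carrying endogenous-TF-driven cis reporters were exposed to chemicals for 24 hours.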

A short description of test [3]: ATG_EGR_CIS: Attagene CIS-FACTORIAL HepG2 Assay for human Early Growth Response 1 (EGR1) (AID 2282938). The note with it: HepG2 Attagene CIS-FACTORIAL EGR reporter mRNA; actives raise or lower the signal. Put shortly: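 After 24 h compound exposure, RNA from reporter-transfected HepG2 cells was reverse-transcribed, PCR-amplified, fluorescently labelled and resolved by capillary electrophoresis. EGR1 reporter transcript changes, up or down, were fitted against DMSO, reflecting endogenous transcription-factor activity.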

Test [4] in a line: ATG_ERE_CIS: Attagene CIS-FACTORIAL HepG2 Assay for Estrogen Response Element (ERE) (AID 2282940). The note with it: HepG2 ERE cis-reporter, Attagene RNA transcript; actives raise or lower the signal. Put shortly: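 After a 24 h chemical treatment, RNA from reporter-transfected HepG2 cells is reverse-transcribed, PCR-amplified and fluorescently labelled. Fragments separated by capillary electrophoresis give reporter signal; DMSO serves as negative control.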

Test [5] is described as follows: ATG_Ets_CIS: Attagene CIS-FACTORIAL HepG2 Assay for human Erythroblast Transformation Specific (ETS) (AID 2282941). The note with it: HepG2 ETS cis-reporter transcription, actives raise or lower the signal. Put shortly: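 Bidirectional fit versus DMSO of reporter mRNA signal, detected by RT-PCR and capillary electrophoresis in HepG2 cells transiently transfected with cis-element reporters and dosed 24 h.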

Test [6] deals with Hepatocyte nuclear factor 3-beta (Homo sapiens) (UniProt Q9Y261). Nature of the test: ATG_FoxA2_CIS: Attagene CIS-FACTORIAL HepG2 Assay for human Forkhead box A2 (FOXA2) (AID 2282942). The note with it: HepG2 cis-reporter transcription factor activity, 24 h; actives raise or lower the signal. In outline:
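Endogenous transcription factor activity is captured via cis-element-driven reporter transcripts in transfected HepG2. Total RNA taken at 24 h post-dosing; labelled RT-PCR products resolved by capillary electrophoresis. Gain or loss fitted versus DMSO.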

Test [7] is described as follows: ATG_FoxO_CIS: Attagene CIS-FACTORIAL HepG2 Assay for human Forkhead box O (FoxO) (AID 2282943). The note with it: HepG2 Attagene cis-reporter, FoxO element, mRNA; actives raise or lower the signal. Put shortly: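 HepG2, transient MRTU transfection (cis element, endogenous TFs). Dose 24 h. TriZol RNA → oligo(dT) RT → PCR → 6-FAM primer extension → HpaI cut → CE. Gain/loss vs DMSO.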

A short description of test [8]: ATG_GATA_CIS: Attagene CIS-FACTORIAL HepG2 Assay for human GATA Binding Protein (AID 2282944). As to conditions: HepG2 GATA cis-element reporter, Attagene multiplex mRNA; actives raise or lower the signal. In outline: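 Cells: HepG2, transiently transfected with cis-regulated reporter transcription units. Exposure: 24 h. Detection: RT-PCR plus capillary electrophoresis of FAM-labeled fragments. Analysis: bidirectional, DMSO as baseline.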

A short description of test [9]: ATG_GLI_CIS: Attagene CIS-FACTORIAL HepG2 Assay for human Zinc Finger Protein GLI1 (AID 2282945). The note with it: HepG2, Attagene cis-factorial reporter mRNA, GLI element; actives raise or lower the signal. Put shortly:
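Bidirectional curve fits relative to DMSO, using reporter mRNA levels from RT-PCR plus capillary electrophoresis. Cells were HepG2 transiently carrying cis-regulated reporter constructs, harvested 24 h after dosing.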

Test [10] is described as follows: ATG_GRE_CIS: Attagene CIS-FACTORIAL HepG2 Assay for human Glucocorticoid Response Elements (GRE) (AID 2282947). As to conditions: HepG2 GRE cis-reporter, Attagene multiplex mRNA; actives raise or lower the signal. Put shortly: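 Multiplexed cis-reporter mRNA induction, HepG2, 24 h post-dose. RT-PCR, FAM-labelled, HpaI-digested amplicons by CE. Bidirectional fit vs DMSO.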

A short description of test [11]: ATG_ISRE_CIS: Attagene CIS-FACTORIAL HepG2 Assay for human Interferon Regulatory Factor 1 (IRF1) binding to an Interferon-Stimulated Response Element (ISRE) (AID 2282948). The note with it: HepG2 ISRE cis-reporter (Attagene), mRNA transcription readout; actives raise or lower the signal. In outline:
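Uses HepG2 liver cells transfected with cis-regulated reporters and measures mRNA 24 h post-dosing through RT-PCR, primer-extension labelling and capillary electrophoresis, with DMSO as negative control.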

A short description of test [12]: ATG_M_32_CIS: Attagene CIS-FACTORIAL HepG2 Assay for M32 Transcription Factor (Internal Marker) (AID 2282949).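 Also: background control marker of the multiplexed CIS panel rather than a real target.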 The note with it: HepG2 Attagene cis-factorial M32 reporter, mRNA; actives raise or lower the signal. In outline:
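Using DMSO as baseline, bidirectional curve fits were applied to reporter mRNA signals. These came from transiently transfected HepG2 cells exposed for 24 h, with RNA analysed by RT-PCR, FAM primer extension, HpaI digestion and CE.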

Test [13] is described as follows: ATG_M_06_CIS: Attagene CIS-FACTORIAL HepG2 Assay for M06 Transcription Factor (Internal Marker) (AID 2282950). The note with it: HepG2 Attagene CIS-FACTORIAL M06 internal marker reporter; actives raise or lower the signal. Put shortly: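 Measured 24 h post-dosing in transiently transfected HepG2 cells, this internal-marker endpoint reports reporter mRNA via RT-PCR with fluorescent primer extension and capillary electrophoresis. DMSO served as negative control and baseline for bidirectional fitting.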

Test [14] deals with Hypoxia-inducible factor 1-alpha (Homo sapiens) (UniProt Q16665). Put plainly: ATG_HIF1a_CIS: Attagene CIS-FACTORIAL HepG2 Assay for human Hypoxia Inducible Factor 1 (HIF1A) (AID 2282951). As to conditions: HepG2 Attagene cis-factorial HIF1a reporter transcription; actives raise or lower the signal. Put shortly: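 Activity is fitted in both directions relative to DMSO. Reporter transcripts are read by RT-PCR, fluorescent primer extension and capillary electrophoresis after 24 h chemical treatment. The cells are HepG2 carrying transiently transfected cis-element-driven reporter units responding to endogenous factors.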

In test [15] the target is Hepatocyte nuclear factor 6 (Homo sapiens) (UniProt Q9UBC0). Put plainly: ATG_HNF6_CIS: Attagene CIS-FACTORIAL HepG2 Assay for human Hepatocyte Nuclear Factor 6 (HNF6) (AID 2282952). As to conditions: HepG2 Attagene cis-factorial HNF6 reporter transcription; actives raise or lower the signal. In outline:
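Twenty-four-hour chemical treatment of reporter-transfected HepG2 cells precedes RNA isolation, DNase-treated reverse transcription and PCR of reporter sequences. Labelled fragments are sized by capillary electrophoresis and fitted bidirectionally versus DMSO.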

For test [16], the target named is Heat shock factor protein 1 (Homo sapiens) (UniProt Q00613). Nature of the test: ATG_HSE_CIS: Attagene CIS-FACTORIAL HepG2 Assay for human Heat Shock Transcription Factor 1 (HSE) (AID 2282953). The note with it: HepG2 HSE cis-reporter, Attagene RNA transcription; actives raise or lower the signal. In outline:
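Reporter mRNA induction in HepG2 is measured 24 h after dosing, using transiently transfected multiplexed cis-regulated reporter units. Signal comes from capillary electrophoresis of labelled RT-PCR products, with DMSO as negative control.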

The nature of test [17]: ATG_MRE_CIS: Attagene CIS-FACTORIAL HepG2 Assay for human Metal Responsive Element (MRE) (AID 2282954). The note with it: HepG2 MRE cis-reporter transcription, Attagene multiplex; actives raise or lower the signal. In outline: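 Multiplexed cis-reporter assay in human HepG2 liver cells, 24 h incubation with test chemical. Reporter transcripts measured by RT-PCR and capillary electrophoresis; values from bidirectional curve fitting versus DMSO.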

Test [18] can be described thus: ATG_PBREM_CIS: Attagene CIS-FACTORIAL HepG2 Assay for human Phenobarbital-responsive Enhancer Module (PBREM) (AID 2282955). The note with it: HepG2 PBREM cis-reporter, Attagene multiplexed transcription; actives raise or lower the signal. Put shortly: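 Endogenous transcription factor activity was read from reporter transcripts in transiently transfected human HepG2 liver cells after 24 h dosing. RT-PCR products were fluorescently labelled, HpaI-cut and sized by capillary electrophoresis; activity fitted bidirectionally against DMSO baseline.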

Test [19] is described as follows: ATG_M_19_CIS: Attagene CIS-FACTORIAL HepG2 Assay for M19 Transcription Factor (Internal Marker) (AID 2282939). The note with it: HepG2 Attagene CIS-FACTORIAL M19 internal marker reporter; actives raise or lower the signal. In outline: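 HepG2, MRTU transient transfection, 24 h dosing. Total RNA → RT-PCR → 6-FAM primer extension → HpaI digest → CE fluorescence. Bidirectional curve fit, DMSO negative control.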

Test [20] concerns the target Bile acid receptor (Homo sapiens) (UniProt Q96RI1). Nature of the test: ATG_IR1_CIS: Attagene CIS-FACTORIAL HepG2 Assay for human Nuclear Receptor Subfamily 1 Group H Member 4 (NR1H4), IR1 submotif (AID 2282946). The note with it: IR1 reporter transcription, actives raise or lower the signal. Put shortly:
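HepG2 cells transiently transfected with multiplexed cis-element reporter units read endogenous transcription factor activity. After 24 h compound exposure, reporter mRNA was quantified by RT-PCR, fluorescent labelling, HpaI digestion and capillary electrophoresis; bidirectional fitting versus DMSO baseline.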

Calls of active or inactive are those of the source. The calls were made as follows: active = hit-call score of the fitted dose curve at least 0.9, where 1 is the maximum; inactive = score below 0.9.

Sequence of Hypoxia-inducible factor 1-alpha (Homo sapiens) (Q16665 whole entry, looked up): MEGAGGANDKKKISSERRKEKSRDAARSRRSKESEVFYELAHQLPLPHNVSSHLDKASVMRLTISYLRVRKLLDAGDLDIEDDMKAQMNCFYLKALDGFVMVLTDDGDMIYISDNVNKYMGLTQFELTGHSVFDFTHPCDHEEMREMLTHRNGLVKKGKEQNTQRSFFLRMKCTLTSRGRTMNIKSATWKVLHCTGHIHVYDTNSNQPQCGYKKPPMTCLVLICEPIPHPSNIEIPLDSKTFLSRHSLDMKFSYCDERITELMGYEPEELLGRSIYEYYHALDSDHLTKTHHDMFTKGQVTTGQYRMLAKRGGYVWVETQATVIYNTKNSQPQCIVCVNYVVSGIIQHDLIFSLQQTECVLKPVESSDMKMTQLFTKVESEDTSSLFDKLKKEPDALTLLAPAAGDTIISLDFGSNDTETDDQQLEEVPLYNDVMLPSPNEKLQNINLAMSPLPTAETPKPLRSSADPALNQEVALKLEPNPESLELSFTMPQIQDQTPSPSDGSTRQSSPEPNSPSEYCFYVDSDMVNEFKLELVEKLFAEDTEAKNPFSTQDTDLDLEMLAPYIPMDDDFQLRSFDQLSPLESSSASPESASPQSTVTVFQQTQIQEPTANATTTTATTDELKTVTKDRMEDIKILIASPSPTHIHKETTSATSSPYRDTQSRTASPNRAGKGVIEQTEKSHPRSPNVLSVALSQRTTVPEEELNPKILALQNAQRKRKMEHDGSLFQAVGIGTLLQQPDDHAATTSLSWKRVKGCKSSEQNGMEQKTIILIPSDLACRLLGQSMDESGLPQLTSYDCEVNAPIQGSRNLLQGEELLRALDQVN
Sequence of Hepatocyte nuclear factor 3-beta (Homo sapiens) (Q9Y261 whole entry, looked up): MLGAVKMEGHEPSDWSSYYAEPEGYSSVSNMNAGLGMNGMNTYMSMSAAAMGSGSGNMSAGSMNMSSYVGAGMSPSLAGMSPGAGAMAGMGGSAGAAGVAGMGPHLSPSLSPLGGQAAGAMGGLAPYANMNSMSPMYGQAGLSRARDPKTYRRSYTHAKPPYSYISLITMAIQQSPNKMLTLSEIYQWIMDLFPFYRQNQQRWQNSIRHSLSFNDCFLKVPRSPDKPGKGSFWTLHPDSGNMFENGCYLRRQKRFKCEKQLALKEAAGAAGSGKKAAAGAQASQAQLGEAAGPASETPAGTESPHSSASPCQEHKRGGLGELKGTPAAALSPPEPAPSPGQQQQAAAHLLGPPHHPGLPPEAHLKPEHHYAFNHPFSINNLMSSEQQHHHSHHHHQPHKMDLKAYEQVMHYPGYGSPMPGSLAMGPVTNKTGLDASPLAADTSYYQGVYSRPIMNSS
Sequence of Hepatocyte nuclear factor 6 (Homo sapiens) (Q9UBC0 whole entry, looked up, the tested form may be a part): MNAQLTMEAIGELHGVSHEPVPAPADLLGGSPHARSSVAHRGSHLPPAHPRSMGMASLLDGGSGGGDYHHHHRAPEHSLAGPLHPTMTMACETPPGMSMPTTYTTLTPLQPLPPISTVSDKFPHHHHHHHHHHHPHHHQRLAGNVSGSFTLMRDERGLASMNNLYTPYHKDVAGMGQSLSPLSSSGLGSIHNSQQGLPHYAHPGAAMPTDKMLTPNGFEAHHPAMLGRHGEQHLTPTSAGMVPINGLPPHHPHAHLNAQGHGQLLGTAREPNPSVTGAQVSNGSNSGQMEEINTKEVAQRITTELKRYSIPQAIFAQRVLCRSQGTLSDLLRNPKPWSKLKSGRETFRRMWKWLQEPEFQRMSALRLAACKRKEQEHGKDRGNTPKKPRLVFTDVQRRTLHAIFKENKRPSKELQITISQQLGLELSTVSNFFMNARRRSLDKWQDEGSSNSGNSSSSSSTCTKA
Sequence of Heat shock factor protein 1 (Homo sapiens) (Q00613 whole entry, looked up): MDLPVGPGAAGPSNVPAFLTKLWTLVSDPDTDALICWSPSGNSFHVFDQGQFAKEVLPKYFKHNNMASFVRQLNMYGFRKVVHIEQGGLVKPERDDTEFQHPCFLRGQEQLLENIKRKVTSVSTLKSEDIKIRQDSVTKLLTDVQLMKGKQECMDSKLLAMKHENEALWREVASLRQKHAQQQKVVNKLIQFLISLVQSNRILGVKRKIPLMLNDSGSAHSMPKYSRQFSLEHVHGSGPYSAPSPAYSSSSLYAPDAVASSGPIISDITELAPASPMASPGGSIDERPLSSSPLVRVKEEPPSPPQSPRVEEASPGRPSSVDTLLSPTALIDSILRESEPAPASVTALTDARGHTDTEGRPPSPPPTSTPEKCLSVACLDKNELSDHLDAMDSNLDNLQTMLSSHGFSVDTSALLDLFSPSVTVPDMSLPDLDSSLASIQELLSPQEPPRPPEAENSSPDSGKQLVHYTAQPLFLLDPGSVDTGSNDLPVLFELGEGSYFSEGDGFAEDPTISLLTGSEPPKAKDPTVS
Sequence of Bile acid receptor (Homo sapiens) (Q96RI1 whole entry, looked up): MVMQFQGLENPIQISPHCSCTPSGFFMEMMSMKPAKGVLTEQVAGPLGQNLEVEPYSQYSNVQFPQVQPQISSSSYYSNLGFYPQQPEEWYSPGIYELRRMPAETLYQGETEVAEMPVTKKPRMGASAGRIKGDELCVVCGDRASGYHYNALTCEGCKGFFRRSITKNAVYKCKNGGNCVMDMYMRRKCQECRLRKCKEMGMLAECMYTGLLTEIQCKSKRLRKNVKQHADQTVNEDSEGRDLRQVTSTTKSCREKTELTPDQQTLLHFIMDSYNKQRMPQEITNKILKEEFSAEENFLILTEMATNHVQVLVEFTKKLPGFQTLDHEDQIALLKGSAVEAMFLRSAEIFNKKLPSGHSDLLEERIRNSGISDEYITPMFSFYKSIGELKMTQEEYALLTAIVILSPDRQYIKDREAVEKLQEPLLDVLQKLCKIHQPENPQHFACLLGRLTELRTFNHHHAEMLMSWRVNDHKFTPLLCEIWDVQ

`O=c1n(CC2CO2)c(=O)n(CC2CO2)c(=O)n1CC1CO1` (stereo not drawn): the result in test [1], in test [2], in test [4], in test [6], in test [8] and in [9] was inactive. Further, the outcome in [11], in test [12], in test [13], in [14], in test [15] and in test [16] was inactive. Moreover, the outcome in test [18] was inactive. For the same compound, the half-maximal activity concentration (AC50) (as a rule, the midpoint of the concentration-response curve, whichever way the signal moves) in test [3] was 100 µM (active); in test [5] it was 100 µM (active); in test [7], 31.7 µM (active); in test [10] it was 32.7 µM (active); in test [17] it was 59 µM (active).

For the compound `O=C(O)c1cccc(N(Cc2cccnc2)c2ccc(OC(F)F)c(OC(F)F)c2)c1`, the result in [1], in [2], in test [3], in test [19], in [5] and in test [6] was inactive. Further, the compound was called inactive in test [7], in test [8], in test [9], in [12], in [13] and in test [14]. In addition, the compound was called inactive in [15], in [16], in test [17] and in test [18].

As to `CC[C@H]1OC(=O)[C@H](C)[C@@H](O[C@H]2C[C@@](C)(OC)[C@@H](O)[C@H](C)O2)[C@H](C)[C@@H](O[C@@H]2O[C@H](C)C[C@H](N(C)C)[C@H]2O)[C@](C)(O)C[C@@H](C)C(=O)[C@H](C)[C@@H](O)[C@]1(C)O`, the outcome in test [1], in [2], in test [3], in test [19], in [5] and in test [6] was inactive. The compound was classed as inactive in test [7], in test [8], in test [9], in test [11], in [12] and in test [13]. The result in test [15], in [16], in test [17] and in test [18] was inactive.

With `CCCCC(CC)COC(=O)CCCCCCCCC(=O)OCC(CC)CCCC` (stereo not drawn), the outcome in [1], in test [2], in [3], in test [4], in [5] and in test [6] was inactive. Further, the call in [7], in [8], in test [9], in test [20], in test [10] and in test [12] was inactive. The call in test [13], in [14], in [15], in test [16], in test [17] and in test [18] was inactive.
